Results taken from PubChem BioAssay (EPA / NIEHS).
The source made the active and inactive calls. How the source made its calls: active means hit-call score of the fitted dose curve at least 0.9, where 1 is the maximum; inactive means score below 0.9.

Tests used:
[1] = read-out: Plasminogen activator inhibitor-1 (PAI1), SERPINE1 (gene 5054); experiment: BSK_hDFCGF_PAI1: BioMAP Diversity Plus: hDFCGF Assay for Plasminogen activator inhibitor-1 (PAI1) Biomarker Activity (AID 2283066); details: primary human foreskin fibroblasts; actives raise or lower the signal
Outline: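 Human foreskin fibroblasts in the hDFCGF system were dosed with compound for 24 h; PAI-1 was quantified by ELISA. Bidirectional curve fitting used DMSO as negative control and baseline.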

[2] = read-out: Intercellular Adhesion Molecule 1 (ICAM1), ICAM1 (gene 3383); experiment: BSK_KF3CT_ICAM1: BioMAP Diversity Plus: KF3CT Assay for Intercellular Adhesion Molecule 1 (ICAM1) Biomarker Activity (AID 2283067); details: primary human keratinocytes with fibroblasts; actives raise or lower the signal
Outline: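 Cell-surface ICAM-1 was measured by ELISA 24 h after dosing primary human skin keratinocytes co-cultured with fibroblasts. Parallel SRB staining tracked overt cytotoxicity. Gain or loss of signal was fitted relative to DMSO.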

[3] = BSK_KF3CT_SRB: Viability Assessment in the BioMAP Diversity Plus: KF3CT Assay (AID 2283069); details: primary human keratinocytes with fibroblasts;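 further: total protein by sulforhodamine B staining as a cytotoxicity measure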
Outline: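 Human keratinocyte and foreskin fibroblast co-culture exposed to chemical for 24 h. Total protein measured in parallel cultures by 0.1% sulforhodamine B staining after 10% TCA fixation, read at 560 nm; bidirectional fit relative to DMSO.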

[4] = read-out: Interleukin-1 alpha (IL1a), IL1A (gene 3552); experiment: BSK_KF3CT_IL1a: BioMAP Diversity Plus: KF3CT Assay for Interleukin-1 alpha (IL1a) Biomarker Activity (AID 2283070); details: primary human keratinocytes with fibroblasts; actives raise or lower the signal
Outline: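 Primary human keratinocyte plus foreskin fibroblast co-culture, dosed and measured at 24 h in 96-well plates. IL-1a level quantified by ELISA; bidirectional fit relative to DMSO.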

[5] = read-out: TIMP metallopeptidase inhibitor 2 (TIMP2), TIMP2 (gene 7077); experiment: BSK_KF3CT_TIMP2: BioMAP Diversity Plus: KF3CT Assay for TIMP metallopeptidase inhibitor 2 (TIMP2) Biomarker Activity (AID 2283071); details: primary human keratinocytes with fibroblasts; actives raise or lower the signal
Outline: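 Human primary keratinocyte/foreskin fibroblast co-culture dosed with chemical and sampled at 24 h. TIMP-2 levels quantified by ELISA; bidirectional fitting against DMSO negative control as baseline.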

[6] = read-out: Transforming growth factor beta 1 (TGFb1), TGFB1 (gene 7040); experiment: BSK_KF3CT_TGFb1: BioMAP Diversity Plus: KF3CT Assay for Transforming growth factor beta 1 (TGFb1) Biomarker Activity (AID 2283072); details: primary human keratinocytes with fibroblasts; actives raise or lower the signal
Outline: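 Human keratinocyte plus foreskin fibroblast primary co-culture, dosed with chemical for 24 h. TGF-b1 quantified by ELISA. Activity fitted bidirectionally against DMSO negative control as baseline.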

[7] = read-out: C-C motif chemokine 2 (Homo sapiens) (UniProt P13500); experiment: BSK_KF3CT_MCP1: BioMAP Diversity Plus: KF3CT Assay for Monocyte Chemoattractant Protein 1 (MCP1/CCL2) Biomarker Activity (AID 2283073); details: primary human keratinocytes with fibroblasts; actives raise or lower the signal
Outline: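 ELISA read-out of MCP-1, 24 h post-dose, in primary human skin keratinocytes co-cultured with fibroblasts. Parallel SRB staining monitors cytotoxicity; changes fitted both directions relative to DMSO.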

[8] = read-out: Matrix Metallopeptidase 9 (MMP9), MMP9 (gene 4318); experiment: BSK_KF3CT_MMP9: BioMAP Diversity Plus: KF3CT Assay for Matrix Metallopeptidase 9 (MMP9) Biomarker Activity (AID 2283074); details: primary human keratinocytes with fibroblasts; actives raise or lower the signal;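 on AC50: MMP9 protein level quantified by ELISA in the co-culture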
Outline: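 Human keratinocyte and foreskin fibroblast co-culture exposed to chemicals for 24 h; MMP9 biomarker measured by ELISA, bidirectional fitting relative to DMSO; cytotoxicity tracked by SRB total protein staining in parallel cultures.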

[9] = read-out: urokinase plasminogen activator (uPA), PLAU (gene 5328); experiment: BSK_KF3CT_uPA: BioMAP Diversity Plus: KF3CT Assay for urokinase plasminogen activator (uPA) Biomarker Activity (AID 2283075); details: primary human keratinocytes with fibroblasts; actives raise or lower the signal
Outline: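 Primary human keratinocyte/foreskin fibroblast co-culture exposed to chemical; uPA measured by ELISA at 24 h. Bidirectional fit versus DMSO, with parallel SRB total-protein staining for cytotoxicity.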

CD40, CD40 (gene 958) = experiment: BSK_LPS_CD40: BioMAP Diversity Plus: LPS Assay for CD40 Biomarker Activity (AID 2283076); details: primary human HUVEC with PBMC; actives raise or lower the signal
Outline: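 In the LPS system of human endothelial cells with peripheral blood mononuclear cells, CD40 levels were read by ELISA 24 h post-treatment. Signal changes in either direction were fitted against the DMSO baseline, with parallel SRB protein staining.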

[10] = read-out: E-selectin (Homo sapiens) (UniProt P16581); experiment: BSK_LPS_Eselectin: BioMAP Diversity Plus: LPS Assay for Eselectin Biomarker Activity (AID 2283077); details: primary human HUVEC with PBMC; actives raise or lower the signal
Outline: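 E-selectin ELISA on LPS-stimulated endothelial cell/PBMC co-cultures, read 24 h post-treatment; gains and losses fitted against DMSO. Parallel SRB staining (0.1% SRB after 10% TCA fixation, 560 nm) flags overt cytotoxicity.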

[11] = read-out: Interleukin-8 (IL8), CXCL8 (gene 3576); experiment: BSK_LPS_IL8: BioMAP Diversity Plus: LPS Assay for Interleukin-8 (IL8) Biomarker Activity (AID 2283078); details: primary human HUVEC with PBMC; actives raise or lower the signal
Outline: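 ELISA read-out of IL-8 after 24 h chemical treatment of LPS-activated endothelial/PBMC human primary co-cultures. Changes either up or down relative to DMSO; overt cytotoxicity checked by sulforhodamine B staining in parallel wells.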

[12] = BSK_LPS_SRB: Viability Assessment in the BioMAP Diversity Plus: LPS Assay (AID 2283079); details: primary human HUVEC with PBMC;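 further: total protein by sulforhodamine B absorbance as a cytotoxicity measure; measured one day after compound addition; fitted in both directions against DMSO so loss or gain of signal counts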
Outline: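 SRB viability endpoint: cells fixed with 10% TCA, stained with 0.1% SRB, read at 560 nm, 24 h post-dose. HUVEC/PBMC co-culture; signal change in either direction scored relative to DMSO.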

[13] = read-out: Interleukin-1 alpha (IL1a), IL1A (gene 3552); experiment: BSK_LPS_IL1a: BioMAP Diversity Plus: LPS Assay for Interleukin-1 alpha (IL1a) Biomarker Activity (AID 2283080); details: primary human HUVEC with PBMC; actives raise or lower the signal
Outline: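 Readout is IL-1a level by ELISA, 24 h post-dose, fitted as gain or loss relative to DMSO. System: LPS-activated human primary co-culture of vascular endothelium and peripheral blood mononuclear cells, with parallel SRB total-protein cytotoxicity.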

[14] = read-out: Monocyte Chemoattractant Protein-1 (MCP1), CCL2 (gene 6347); experiment: BSK_LPS_MCP1: BioMAP Diversity Plus: LPS Assay for Monocyte Chemoattractant Protein-1 (MCP1) Biomarker Activity (AID 2283081); details: primary human HUVEC with PBMC; actives raise or lower the signal
Outline: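 Secreted MCP-1 read by ELISA at 24 h post-dosing in an LPS-activated co-culture of endothelial cells with peripheral blood mononuclear cells. Fits run in both directions, DMSO as baseline; parallel SRB staining tracks overt cytotoxicity.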

[15] = BSK_LPS_PGE2: BioMAP Diversity Plus: LPS Assay for Prostaglandin E2 (PGE2) Biomarker Activity (AID 2283082); details: primary human HUVEC with PBMC; actives raise or lower the signal;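 on AC50: secreted prostaglandin E2 measured by ELISA in LPS-stimulated co-culture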
Outline: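 HUVEC plus PBMC co-culture stimulated with LPS; secreted PGE2 quantified by ELISA 24 h after chemical dosing. Activity fitted bidirectionally against DMSO as negative control and baseline; parallel SRB total-protein staining served as cytotoxicity check.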

[16] = read-out: Macrophage colony-stimulating factor (MCSF), CSF1 (gene 1435); experiment: BSK_LPS_MCSF: BioMAP Diversity Plus: LPS Assay for Macrophage colony-stimulating factor (MCSF) Biomarker Activity (AID 2283083); details: primary human HUVEC with PBMC; actives raise or lower the signal
Outline: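 Bidirectional fitting against DMSO was applied to M-CSF levels read by ELISA at 24 h post-dose. The system pairs human umbilical vein endothelium with peripheral blood mononuclear cells; parallel SRB staining tracked cytotoxicity.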

[17] = read-out: Tissue Factor, F3 (gene 2152); experiment: BSK_LPS_TissueFactor: BioMAP Diversity Plus: LPS Assay for Tissue Factor Biomarker Activity (AID 2283084); details: primary human HUVEC with PBMC; actives raise or lower the signal
Outline: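 Compound was added to an endothelial cell/PBMC co-culture, and after 24 h tissue factor (CD142) was read by ELISA. Gain or loss of signal was fitted against a DMSO baseline, and parallel SRB staining (560 nm) tracked overt cytotoxicity.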

[18] = read-out: Interferon-gamma inducible Protein 10 (IP10), CXCL10 (gene 3627); experiment: BSK_KF3CT_IP10: BioMAP Diversity Plus: KF3CT Assay for Interferon-gamma inducible Protein 10 (IP10) Biomarker Activity (AID 2283068); details: primary human keratinocytes with fibroblasts; actives raise or lower the signal
Outline: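 KF3CT co-culture (keratinocytes + foreskin fibroblasts), 24 h compound, IP-10 by ELISA; bidirectional fit vs DMSO baseline.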

[19] = read-out: Tumor necrosis factor (Homo sapiens) (UniProt P01375); experiment: BSK_LPS_TNFa: BioMAP Diversity Plus: LPS Assay for Tumour Necrosis Factor alpha (TNFa) Biomarker Activity (AID 2283085); details: primary human HUVEC with PBMC; actives raise or lower the signal;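 on AC50: TNFa protein level quantified by ELISA in the co-culture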
Outline: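 Human umbilical vein endothelial cells co-cultured with PBMC were exposed to test chemical and TNFa measured by ELISA 24 h after dosing. Bidirectional curve fitting was done relative to DMSO as negative control and baseline.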

Sequence of Tumor necrosis factor (Homo sapiens) (P01375 whole entry, looked up): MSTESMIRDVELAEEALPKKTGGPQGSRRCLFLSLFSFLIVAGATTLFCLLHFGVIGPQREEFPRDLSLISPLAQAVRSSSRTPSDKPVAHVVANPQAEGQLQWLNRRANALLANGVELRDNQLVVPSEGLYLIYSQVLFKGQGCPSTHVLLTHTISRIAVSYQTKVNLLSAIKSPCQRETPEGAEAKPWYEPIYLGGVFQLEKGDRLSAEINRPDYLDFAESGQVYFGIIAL
Sequence of E-selectin (Homo sapiens) (P16581 whole entry, looked up): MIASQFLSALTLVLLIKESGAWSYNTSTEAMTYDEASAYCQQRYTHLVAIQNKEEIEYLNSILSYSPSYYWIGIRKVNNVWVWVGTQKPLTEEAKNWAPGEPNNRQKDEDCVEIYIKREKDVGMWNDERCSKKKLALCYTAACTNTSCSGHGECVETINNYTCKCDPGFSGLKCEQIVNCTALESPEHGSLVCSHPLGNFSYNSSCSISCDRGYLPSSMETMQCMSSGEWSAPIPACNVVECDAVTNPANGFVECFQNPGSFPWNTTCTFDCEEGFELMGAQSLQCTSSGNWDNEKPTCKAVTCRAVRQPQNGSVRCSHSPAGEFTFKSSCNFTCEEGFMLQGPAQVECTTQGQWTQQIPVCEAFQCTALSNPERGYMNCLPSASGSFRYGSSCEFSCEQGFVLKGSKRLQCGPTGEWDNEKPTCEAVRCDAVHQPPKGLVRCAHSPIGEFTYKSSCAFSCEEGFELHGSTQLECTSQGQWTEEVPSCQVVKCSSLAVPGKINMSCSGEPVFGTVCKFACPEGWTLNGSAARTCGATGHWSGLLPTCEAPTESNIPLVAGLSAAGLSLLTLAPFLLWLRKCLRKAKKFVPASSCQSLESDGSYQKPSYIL

Nc1ccc(Cl)cc1N
outcome [1]: inactive
outcome [2]: inactive
outcome [3]: inactive
outcome [4]: inactive
outcome [5]: inactive
outcome [6]: inactive
outcome [7]: inactive
AC50 [8]: 8.99 µM (active)
outcome [9]: inactive
outcome (CD40, CD40 (gene 958)): inactive
AC50 [10]: 4.45 µM (active)
outcome [11]: inactive
outcome [12]: inactive
outcome [13]: inactive
outcome [14]: inactive
AC50 [15]: 10 µM (active)
AC50 [16]: 2.96 µM (active)
outcome [17]: inactive

O=C(O)C1C2CCC(O2)C1C(=O)O (stereo not given)
AC50 [1]: 6.83 µM (active)
outcome [2]: inactive
outcome [18]: inactive
outcome [3]: inactive
outcome [4]: inactive
outcome [5]: inactive
outcome [6]: inactive
AC50 [8]: 28.7 µM (active)
outcome [9]: inactive
outcome (CD40, CD40 (gene 958)): inactive
outcome [10]: inactive
outcome [11]: inactive
AC50 [12]: 18.6 µM (active)
AC50 [13]: 18.6 µM (active)
outcome [14]: inactive
outcome [15]: inactive
outcome [16]: inactive
outcome [17]: inactive
AC50 [19]: 6.16 µM (active)

CCOc1cccc(C2(N3CCN(c4ccccc4)CC3)CCC(C)CC2)c1 (stereo not given)
outcome [1]: inactive
outcome [2]: inactive
outcome [18]: inactive
outcome [3]: inactive
outcome [4]: inactive
outcome [5]: inactive
outcome [6]: inactive
outcome [8]: inactive
outcome [9]: inactive
outcome (CD40, CD40 (gene 958)): inactive
outcome [10]: inactive
outcome [11]: inactive
outcome [12]: inactive
outcome [13]: inactive
outcome [14]: inactive
outcome [15]: inactive
outcome [16]: inactive
outcome [17]: inactive
outcome [19]: inactive

CCCCCCCCOC(=O)c1ccc(C(=O)OCCCCCCCC)c(C(=O)OCCCCCCCC)c1
outcome [1]: inactive
outcome [2]: inactive
outcome [18]: inactive
outcome [3]: inactive
outcome [4]: inactive
outcome [5]: inactive
outcome [6]: inactive
outcome [8]: inactive
outcome [9]: inactive
outcome (CD40, CD40 (gene 958)): inactive
outcome [10]: inactive
outcome [11]: inactive
outcome [12]: inactive
outcome [13]: inactive
outcome [14]: inactive
outcome [15]: inactive
outcome [16]: inactive
outcome [17]: inactive

Cc1ccc(N)cc1
outcome [1]: inactive
outcome [2]: inactive
outcome [3]: inactive
outcome [4]: inactive
outcome [5]: inactive
outcome [6]: inactive
outcome [7]: inactive
outcome [8]: inactive
outcome [9]: inactive
outcome (CD40, CD40 (gene 958)): inactive
outcome [10]: inactive
outcome [11]: inactive
outcome [12]: inactive
outcome [13]: inactive
outcome [14]: inactive
outcome [15]: inactive
outcome [16]: inactive
outcome [17]: inactive
outcome [19]: inactive

OCCOCCO
outcome [1]: inactive
outcome [2]: inactive
outcome [18]: inactive
outcome [3]: inactive
outcome [4]: inactive
outcome [5]: inactive
outcome [6]: inactive
outcome [8]: inactive
outcome [9]: inactive
outcome (CD40, CD40 (gene 958)): inactive
outcome [10]: inactive
outcome [11]: inactive
outcome [12]: inactive
outcome [13]: inactive
outcome [14]: inactive
outcome [15]: inactive
outcome [16]: inactive
outcome [17]: inactive
outcome [19]: inactive

O=C(N[C@H](c1ccccc1)[C@@H]1CN2CCC1CC2)c1c(Cl)ccc(C(F)(F)F)c1Cl
outcome [1]: inactive
AC50 [2]: 49.6 µM (active)
AC50 [18]: 49 µM (active)
AC50 [3]: 44.6 µM (active)
AC50 [4]: 47.9 µM (active)
AC50 [6]: 48.7 µM (active)
AC50 [8]: 41.7 µM (active)
AC50 [9]: 42.7 µM (active)
AC50 (CD40, CD40 (gene 958)): 19.5 µM (active)
outcome [10]: inactive
AC50 [11]: 7.76 µM (active)
AC50 [12]: 29.7 µM (active)
outcome [13]: inactive
outcome [14]: inactive
AC50 [15]: 4.3 µM (active)
outcome [16]: inactive
outcome [17]: inactive
outcome [19]: inactive
